{"source": "ChEMBL document CHEMBL1201862", "about": "“PubChem BioAssay data set” (2004)", "note": "Among all 400,000 compounds or so, about 2,100 (0.53%) were called active. Inconclusive results (about 14%) are left out. How the calls were made is not given here. The sample as a whole holds a higher share of actives than the screen did.", "data": [{"biological_target": "Ataxin-2 (Homo sapiens) (UniProt Q99700)", "sequence (Q99700 whole entry)": "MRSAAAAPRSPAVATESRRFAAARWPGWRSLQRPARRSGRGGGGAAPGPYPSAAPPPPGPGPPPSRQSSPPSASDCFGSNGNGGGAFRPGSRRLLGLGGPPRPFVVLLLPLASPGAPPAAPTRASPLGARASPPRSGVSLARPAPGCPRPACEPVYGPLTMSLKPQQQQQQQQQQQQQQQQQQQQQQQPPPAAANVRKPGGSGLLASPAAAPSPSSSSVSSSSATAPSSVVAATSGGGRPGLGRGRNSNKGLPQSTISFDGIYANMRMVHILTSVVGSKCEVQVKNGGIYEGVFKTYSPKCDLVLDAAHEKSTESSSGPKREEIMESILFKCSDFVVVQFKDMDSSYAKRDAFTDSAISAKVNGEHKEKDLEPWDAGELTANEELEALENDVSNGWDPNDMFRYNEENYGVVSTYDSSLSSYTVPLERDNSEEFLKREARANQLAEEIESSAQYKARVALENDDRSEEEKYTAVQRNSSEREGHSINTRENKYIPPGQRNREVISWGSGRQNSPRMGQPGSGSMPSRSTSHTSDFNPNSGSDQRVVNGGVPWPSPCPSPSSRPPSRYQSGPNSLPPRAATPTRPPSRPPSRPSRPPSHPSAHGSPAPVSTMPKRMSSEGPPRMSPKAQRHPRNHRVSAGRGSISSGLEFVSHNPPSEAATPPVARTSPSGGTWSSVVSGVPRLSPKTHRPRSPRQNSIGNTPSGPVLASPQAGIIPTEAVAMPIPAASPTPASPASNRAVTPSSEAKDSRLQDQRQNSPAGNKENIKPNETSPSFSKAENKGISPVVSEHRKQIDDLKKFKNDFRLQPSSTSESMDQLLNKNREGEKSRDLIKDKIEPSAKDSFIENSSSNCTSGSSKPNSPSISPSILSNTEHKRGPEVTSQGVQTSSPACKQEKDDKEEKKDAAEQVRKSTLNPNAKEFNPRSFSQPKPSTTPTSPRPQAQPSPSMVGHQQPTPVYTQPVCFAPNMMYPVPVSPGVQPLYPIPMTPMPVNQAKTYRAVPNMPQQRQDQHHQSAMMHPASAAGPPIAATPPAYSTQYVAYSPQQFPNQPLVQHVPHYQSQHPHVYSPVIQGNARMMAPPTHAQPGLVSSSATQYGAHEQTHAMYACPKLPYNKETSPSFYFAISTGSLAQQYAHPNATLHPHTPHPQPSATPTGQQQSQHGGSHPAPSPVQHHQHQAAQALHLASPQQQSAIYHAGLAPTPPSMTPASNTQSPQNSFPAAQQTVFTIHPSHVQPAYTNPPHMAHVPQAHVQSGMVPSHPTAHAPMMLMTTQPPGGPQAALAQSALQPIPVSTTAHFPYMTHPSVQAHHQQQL", "experiment": "qHTS for Inhibitors of ATXN expression.", "type": "functional", "values": [{"smiles": "O=C(NCc1ccc2c(c1)OCO2)c1nc(S(=O)(=O)Cc2ccccc2F)ncc1Cl", "Potency": "20 µM (active)"}, {"smiles": "COc1cc(/C=C(\\C#N)c2nc3cc(C)ccc3[nH]2)ccc1OCc1ccc(C)cc1", "Potency": "inactive"}, {"smiles": "CC(C)OC(=O)c1cc(NC(=S)Nc2ccc([N+](=O)[O-])cc2)cc(C(=O)OC(C)C)c1", "Potency": "44.7 µM (active)"}, {"smiles": "COc1cc(C(=O)N/N=C/c2sc(N3CCOCC3)nc2-c2ccccc2)cc(OC)c1OC", "Potency": "inactive"}, {"smiles": "CNC[C@@H](CC1CCCCC1)NC[C@H](CC(C)C)NCCc1cccc(C(F)(F)F)c1", "Potency": "15.8 µM (active)"}, {"smiles": "CN1CCC(N(C)C(=O)c2sc3cc(F)ccc3c2Cl)CC1", "Potency": "inactive"}, {"smiles": "CCOc1ccc(NC(=O)CC(NC(C)=O)c2ccccc2)cc1S(=O)(=O)N1CCCC1", "note": "(configuration not stated)", "Potency": "inactive"}, {"smiles": "CCN(CC)c1ccc2cc(S(=O)(=O)c3ccc(Cl)cc3)c(=O)oc2c1", "Potency": "inactive"}, {"smiles": "Clc1cccc(N2CCN(Cc3nnc(-c4ccccc4)o3)CC2)c1", "Potency": "inactive"}, {"smiles": "O=C(NNc1c2ccccc2nc2ccccc12)c1ccccc1O", "Potency": "35.5 µM (active)"}, {"smiles": "CCc1nc2ccc(C(=O)Nc3ccc(OC)c(OC)c3)cn2c1N(C)CCC(C)C", "Potency": "31.6 µM (active)"}, {"smiles": "COc1ccc(C(=O)COC(=O)c2sc(C)nc2C)cc1OC", "Potency": "inactive"}, {"smiles": "Cc1c(CN2CCC(CO)(Cc3cccc(C(F)(F)F)c3)CC2)c2ccccc2n1C", "Potency": "39.8 µM (active)"}, {"smiles": "O=C(O)CCC(=O)N1CCN(c2nc(-c3ccccc3)c3ccccc3n2)CC1", "Potency": "inactive"}, {"smiles": "COc1cc(/C=C2\\C=CC(=O)O2)cc(OC)c1", "Potency": "inactive"}, {"smiles": "COc1ccc(C(=O)Nc2cccc(/C=C/c3nc(O)c4ccccc4n3)c2)cc1", "Potency": "25.1 µM (active)"}, {"smiles": "Cc1cc2cc(C#N)c(NCCN=C(S)NCCCN3CCOCC3)nc2cc1C", "Potency": "inactive"}, {"smiles": "c1ccc(-c2cc(-c3ccc(N4CCOCC4)cc3)nc3ccccc23)cc1", "Potency": "inactive"}, {"smiles": "COc1ccc(C2C3=C(O)CC(C)(C)CC3=Nc3c2c(=O)n(C)c(=O)n3C)cc1OC", "note": "(configuration not stated)", "Potency": "inactive"}, {"smiles": "N#CC(C#N)=C1C=C2C=C(N3CCOCC3)CCC2CC1", "note": "(configuration not stated)", "Potency": "inactive"}, {"smiles": "CCCCC[C@@H](C)N1C[C@@H](COCc2ccccc2)Oc2cc(N3CC[C@@H](O)C3)ccc2S1(=O)=O", "Potency": "25.1 µM (active)"}, {"smiles": "O=[N+]([O-])c1ccc(Cc2ccccn2)c([N+](=O)[O-])c1", "Potency": "inactive"}, {"smiles": "O=C1OCCN1C(=O)[C@H]1[C@H](c2ccccc2)C(c2ccccc2)=NN1c1ccccc1", "Potency": "inactive"}, {"smiles": "N#Cc1sc2nc(C3CC3)cc(-c3ccc(Cl)cc3)c2c1N", "Potency": "inactive"}, {"smiles": "CCCCOc1ccc(C(=O)NCCc2ccccc2)cc1", "Potency": "inactive"}, {"smiles": "Cc1cc(=O)oc2cc(NS(=O)(=O)c3ccc(F)cc3)ccc12", "Potency": "inactive"}, {"smiles": "N#C/C(=C(/O)COC(=O)COc1ccc(Cl)cc1)c1nc2ccccc2[nH]1", "Potency": "39.8 µM (active)"}, {"smiles": "COc1ccc(/C=N/NC(=O)Nc2cccc3nsnc23)cc1", "Potency": "inactive"}, {"smiles": "NC(=O)c1ccc(NC(=O)c2cc(S(=O)(=O)N3CCCCC3)ccc2N2CCOCC2)cc1", "Potency": "inactive"}, {"smiles": "O=C1c2cccc3cccc(c23)N1Cc1ccc(F)cc1", "Potency": "inactive"}, {"smiles": "CCOC(=O)c1ccc(N2C(=O)c3[nH]nc(-c4ccccc4)c3C2c2ccc(CC)cc2)cc1", "note": "(configuration not stated)", "Potency": "39.8 µM (active)"}, {"smiles": "Fc1ccc(Br)cc1C1C=C(c2ccc(Br)cc2)Nc2nnnn21", "note": "(configuration not stated)", "Potency": "inactive"}, {"smiles": "O=C(CC(=O)N/N=C/c1ccc(C(=O)O)cc1)NCCc1ccccc1", "Potency": "inactive"}, {"smiles": "CCCc1ccc(C(=O)NNc2cc(Cl)ccc2Cl)cc1", "Potency": "inactive"}, {"smiles": "COc1ccc(/C=N/Nc2ncnc3sc(C)c(C)c23)cc1", "Potency": "inactive"}, {"smiles": "CCOC(=O)c1cc(-c2ccc3c(c2)OCO3)nc2onc(C)c12", "Potency": "inactive"}, {"smiles": "CCc1cc2ccc(OC)cc2nc1SCC(=O)N1CCN(C(=O)c2ccco2)CC1", "Potency": "25.1 µM (active)"}, {"smiles": "Cc1ccc(C)c(N(C)S(=O)(=O)c2ccc3[nH]cc(C(=O)NC4CCCC4)c(=O)c3c2)c1", "Potency": "28.2 µM (active)"}, {"smiles": "COCCCn1/c(=N/C(=O)c2ccccc2)c(C#N)cc2c(=O)n3cccc(C)c3nc21", "Potency": "inactive"}, {"smiles": "c1ccc(CNc2nc(NCc3ccccc3)c3ccccc3n2)cc1", "Potency": "39.8 µM (active)"}, {"smiles": "CC(=O)n1cc(N(C(=O)CCl)c2ccccc2)c2ccccc21", "Potency": "22.4 µM (active)"}, {"smiles": "COc1ccc(OC)c(NC(=O)CSc2c3c(nc4ccccc24)CCCC3)c1", "Potency": "39.8 µM (active)"}, {"smiles": "CC(C)(C)C(=O)NC(=S)NNC(=O)c1sc2ccccc2c1Cl", "Potency": "31.6 µM (active)"}, {"smiles": "COc1cc(CCNC2=CC(=O)c3ncccc3C2=O)ccc1O", "Potency": "16.8 µM (active)"}, {"smiles": "COc1ccc(CNC(=O)C(C#N)c2nc3ccccc3nc2N2CCCC2)cc1", "note": "(configuration not stated)", "Potency": "inactive"}, {"smiles": "CCN1CCN(c2nc(Nc3cc(OC)ccc3OC)nc(Nc3cc(OC)ccc3OC)n2)CC1", "Potency": "inactive"}, {"smiles": "Cc1nc2ccccc2nc(C)c1=NOCc1cccc(F)c1", "Potency": "inactive"}, {"smiles": "Cc1ccc(N=C(S)NCCc2c[nH]c3ccccc23)c(C)c1", "Potency": "inactive"}, {"smiles": "COc1ccc(C(NC(=O)C2CCN(CCOc3ccc(Cl)cc3Cl)CC2)c2ccccc2C)cn1", "note": "(configuration not stated)", "Potency": "31.6 µM (active)"}, {"smiles": "Cc1ccc(C)c(-n2c(=O)c(C#N)cc3c(=O)n4ccccc4nc32)c1", "Potency": "inactive"}, {"smiles": "CCC(=O)c1cc2c(C)cc(=O)oc2c(C)c1O", "Potency": "inactive"}, {"smiles": "CNC(=O)/C(C#N)=C/c1c(N2CCN(c3ccc(OC)cc3)CC2)nc2c(C)cccn2c1=O", "Potency": "inactive"}, {"smiles": "O=C(CN(Cc1ccccc1)C(=O)c1csnn1)NCCc1ccccc1", "Potency": "inactive"}, {"smiles": "O=C(O)CCNc1nc(-c2ccccc2)c2cc(Br)ccc2n1", "Potency": "inactive"}, {"smiles": "COC(=O)c1cc2c(ccn2C)n1C", "Potency": "inactive"}, {"smiles": "COc1ccc([N+](=O)[O-])cc1C(=O)Nc1ccc(Cc2ccncc2)cc1", "Potency": "inactive"}, {"smiles": "CCOc1ccc(C(=O)/C=C/c2cn(CC(O)CN3CCc4ccccc43)c3ccccc23)cc1", "note": "(configuration not stated)", "Potency": "inactive"}, {"smiles": "CCC(C)[C@@H](NC(=O)OC(C)(C)C)c1nnc(S(=O)(=O)Cc2cccc(C)c2)o1", "note": "(some centres not stated)", "Potency": "22.4 µM (active)"}, {"smiles": "Cn1cc(C(=O)N2CCN(c3cccc(C(F)(F)F)c3)CC2)c2c3ccccc3n(C)c2c1=O", "Potency": "31.6 µM (active)"}, {"smiles": "COc1cccc(/C=N/NC(=O)c2cnn(-c3ccccc3)c2N)c1", "Potency": "inactive"}, {"smiles": "CCOc1cc(CNCCc2ccc(S(N)(=O)=O)cc2)ccc1OCC(=O)NC(C)(C)C", "Potency": "39.8 µM (active)"}, {"smiles": "Cc1c(CCC(=O)NCCCN2CCCC2=O)c(=O)oc2c(C)c(O)ccc12", "Potency": "inactive"}, {"smiles": "Cc1ccc(C2=NN(C(=O)CCl)C(c3cccs3)C2)o1", "note": "(configuration not stated)", "Potency": "9.47 µM (active)"}, {"smiles": "CC(=O)N1c2c(cc(Br)cc2S(=O)(=O)NCc2ccc(C)cc2)CC1C", "note": "(configuration not stated)", "Potency": "inactive"}, {"smiles": "CC(C)Cn1c([N+](=O)[O-])nc2c1c(=O)[nH]c(=O)n2C", "Potency": "29.9 µM (active)"}, {"smiles": "Cc1c(O)ccc2c(CC(=O)N[C@@H](Cc3ccc(O)cc3)C(=O)O)cc(=O)oc12", "Potency": "inactive"}, {"smiles": "COc1cccc(NC(=O)N2CCCC2C(=O)NCc2ccccc2F)c1", "note": "(configuration not stated)", "Potency": "inactive"}, {"smiles": "O=c1ccc2cc3c4c(c2o1)CCCN4CCC3", "Potency": "inactive"}, {"smiles": "COc1ccccc1[C@@H]1C(c2ccccc2)=NN(c2ccccc2)[C@H]1C(=O)N1CCOC1=O", "Potency": "inactive"}, {"smiles": "CC(=O)/C(C#N)=C1\\NC(=O)C(Cc2ccccc2C)S1", "note": "(configuration not stated)", "Potency": "inactive"}, {"smiles": "COc1cc(/C=C2\\C(=N)N3N=C(CC(=O)N4CCCCC4)SC3=NC2=O)cc(OC)c1O", "Potency": "inactive"}, {"smiles": "CCc1c(-c2ccccc2)nc2nc(C)c(C)nn12", "Potency": "inactive"}, {"smiles": "COc1ccc(C2=CC(c3cccc(OC)c3)n3nnnc3N2)cc1", "note": "(configuration not stated)", "Potency": "inactive"}, {"smiles": "COc1cc2c(C#CCCCO)c(-c3ccc(C#N)cc3)oc(=O)c2cc1OC", "Potency": "inactive"}, {"smiles": "COc1ccc(NC(=O)c2oc3ccccc3c2NC(=O)COc2ccccc2OC)c(OC)c1", "Potency": "35.5 µM (active)"}, {"smiles": "O=C(N/N=C/c1sc(=O)n(Cc2ccc(Br)cc2)c1Cl)c1ccco1", "Potency": "20 µM (active)"}, {"smiles": "c1cc2c3c(cccc3c1)C(N1CCOCC1)=N2", "Potency": "inactive"}, {"smiles": "Cc1nc(-c2ccccc2)sc1-c1ccnn1C", "Potency": "inactive"}, {"smiles": "CC(C)OCCCn1c(-c2ccco2)nc2nc3ccccc3nc21", "Potency": "inactive"}, {"smiles": "CN(C)CCCN(C(=O)c1cccs1)c1nc2cc3c(cc2s1)OCO3", "Potency": "inactive"}, {"smiles": "NCCCCCCNS(=O)(=O)c1cccc2c(Cl)cccc12", "Potency": "39.8 µM (active)"}, {"smiles": "CCC(C)n1c(=N)c(C(=O)NC2CCCCC2)cc2c(=O)n3ccccc3nc21", "note": "(configuration not stated)", "Potency": "inactive"}, {"smiles": "Cc1ccc2nc3c(cc(C#N)c(=O)n3-c3nccs3)c(=O)n2c1", "Potency": "inactive"}, {"smiles": "CCn1nc(NC(=O)C2CCCO2)c2cc3cccc(C)c3nc21", "note": "(configuration not stated)", "Potency": "inactive"}, {"smiles": "CNC(=O)c1cc(NC(=O)CCn2nc(-c3ccccc3)c3ccccc3c2=O)ccc1OC", "Potency": "inactive"}, {"smiles": "CCN(CC)C(=O)C1=C(C)N(Cc2ccc(C(C)(C)C)cc2)C(=O)C(CC(=O)NCc2cccc3ccccc23)C1", "note": "(configuration not stated)", "Potency": "25.1 µM (active)"}, {"smiles": "Cc1cccc(C2=NN(c3ccccc3)[C@H](CO)[C@H]2c2ccc(F)cc2)c1", "Potency": "inactive"}, {"smiles": "CCCCOc1ccc(N(CC(=O)NCc2ccco2)C(=O)CCC(=O)Nc2nccs2)cc1", "Potency": "inactive"}, {"smiles": "CCOc1cc(C2C3=C(CCCC3=O)N(CCC(=O)O)C3=C2C(=O)CCC3)ccc1OS(=O)(=O)c1ccc(C)cc1", "Potency": "inactive"}, {"smiles": "COCCCNC(=O)c1c(N)n(-c2cccc(S(N)(=O)=O)c2)c2nc3ccccc3nc12", "Potency": "inactive"}, {"smiles": "O=C1/C(=C\\c2cccc(O)c2O)SC(=S)N1Cc1ccccc1", "Potency": "31.6 µM (active)"}, {"smiles": "COC(c1ccccc1)(c1ccccc1)C(Oc1nc(C)cc(C)n1)C(=O)O", "note": "(configuration not stated)", "Potency": "inactive"}, {"smiles": "Cc1ccc2[nH]c3c(c2c1)CCCC3NCCO", "note": "(configuration not stated)", "Potency": "inactive"}, {"smiles": "O=c1c2ccccc2nc(/C=C/c2ccc([N+](=O)[O-])o2)n1CCCO", "Potency": "15.8 µM (active)"}, {"smiles": "CCCn1nc(NC(=O)COC)c2cc3cccc(C)c3nc21", "Potency": "inactive"}, {"smiles": "CCCC1=Nc2ncnn2C(c2cccs2)/C1=C(\\O)OCC", "note": "(configuration not stated)", "Potency": "inactive"}, {"smiles": "CCCCCc1c2c(cc(O)c1C(=O)O)OC(=O)c1c(cc(OC)cc1C(=O)CCCC)O2", "Potency": "21.2 µM (active)"}, {"smiles": "Cc1cc(/C=N/NC(=O)Cn2c3ccccc3c(=O)c3ccccc32)c(C)n1-c1ccc(Cl)cc1", "Potency": "inactive"}, {"smiles": "CCCCc1c(-c2cccc(OC)c2)ncn1CCc1ccccc1OC", "Potency": "39.8 µM (active)"}, {"smiles": "CCOC(=O)CNS(=O)(=O)c1ccc2c3c(cccc13)C(=O)N2CC", "Potency": "inactive"}, {"smiles": "COc1ccc(-c2cc(-c3nnc(COC(=O)c4ccncc4)o3)c3ccccc3n2)cc1OC", "Potency": "inactive"}, {"smiles": "CCCCN(C)Cc1cc(=O)oc2cc3c(cc12)CCCC3", "Potency": "inactive"}]}]}
